Results reported in PubChem BioAssay (NCATS).
Records with an inconclusive call do not appear. Calls of active or inactive are those of the source. Calls come from the whole dose curve; as a rule, active = well fitted curve in the direction sought with a large enough effect; inconclusive = small, poorly fitted or top-dose-only effect, or another doubt; inactive = no such curve, though single readings can be large; an effect the other way counts as inactive or inconclusive.

Legend:
[1] = Quantitative High-Throughput drug screen in 47 multiple myeloma cell lines against the NCATS MIPE library collection: AMO1_DSMZ cell viability assay (AID 1918927; note: nearly all actives have a fitted effect of over 30% in size)
Method in brief: (§1)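 qHTS of the MIPE 4.0 collection: 500 myeloma cells/well, 48 h drug exposure at 37C in 5% CO2, then CellTiter-Glo for 5 min at room temperature before luminescence reading.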

[2] = Quantitative High-Throughput drug screen in 47 multiple myeloma cell lines against the NCATS MIPE library collection: ARP1_JJKsccF8 cell viability assay (AID 1918928; note: nearly all actives have a fitted effect of over 40% in size)
Method in brief: (§2)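 Cell viability inhibition in this qHTS is measured via ATP content (CellTiter-Glo) after 48 h drug exposure at 37 °C. Wells hold 500 cells; DMSO-treated wells define 100% and medium-only wells 0%.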

[3] = Quantitative High-Throughput drug screen in 47 multiple myeloma cell lines against the NCATS MIPE library collection: ARD_JJKsccE7 cell viability assay (AID 1918929)
Method in brief: as §1

[4] = Quantitative High-Throughput drug screen in 47 multiple myeloma cell lines against the NCATS MIPE library collection: Karpas620_DSMZ cell viability assay (AID 1918959); note: nearly all actives have a fitted effect of over 30% in size
Method in brief: (§3)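 Myeloma cells (500 per well) were exposed to MIPE 4.0 compounds by pin transfer and incubated 48 hours at 37C, 5% CO2. Viability was read as ATP by CellTiter-Glo luminescence, normalised to DMSO (100%) and media-only (0%) wells.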

[5] = Quantitative High-Throughput drug screen in 47 multiple myeloma cell lines against the NCATS MIPE library collection: KMM1_JCRB cell viability assay (AID 1918960); note: nearly all actives have a fitted effect of over 30% in size
Method in brief: as §2

[6] = Quantitative High-Throughput drug screen in 47 multiple myeloma cell lines against the NCATS MIPE library collection: JIM3_ECACC cell viability assay (AID 1918963; note: nearly all actives have a fitted effect of over 35% in size)
Method in brief: as §3

[7] = Quantitative High-Throughput drug screen in 47 multiple myeloma cell lines against the NCATS MIPE library collection: JIM1_ECACC cell viability assay (AID 1918964)
Method in brief: as §1

[8] = Quantitative High-Throughput drug screen in 47 multiple myeloma cell lines against the NCATS MIPE library collection: Karpas25_ECACC cell viability assay (AID 1918968; note: nearly all actives have a fitted effect of over 35% in size)
Method in brief: as §1

[9] = Quantitative High-Throughput drug screen in 47 multiple myeloma cell lines against the NCATS MIPE library collection: KMS27_JCRB cell viability assay (AID 1918970); note: nearly all actives have a fitted effect of over 30% in size
Method in brief: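 CellTiter-Glo luminescence after 48 h drug exposure at 37 °C; 500 cells/well, 1536-well format, pin-tool compound addition; DMSO = 100%, media-only = 0% viability.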

[10] = Quantitative High-Throughput drug screen in 47 multiple myeloma cell lines against the NCATS MIPE library collection: KMS12BM_JCRB cell viability assay (AID 1918971); note: nearly all actives have a fitted effect of over 35% in size
Method in brief: (§4)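 Luminescent ATP measurement with CellTiter-Glo gives viability, scaled between DMSO-only wells (100%) and media-only wells (0%). Cells, 500 per well, faced library compounds for 48 hours at 37C.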

[11] = Quantitative High-Throughput drug screen in 47 multiple myeloma cell lines against the NCATS MIPE library collection: KMS12PE_JCRB cell viability assay (AID 1918972); note: nearly all actives have a fitted effect of over 30% in size
Method in brief: (§5)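 CellTiter-Glo ATP luminescence gave viability after 48 h compound treatment at 37C of 500 multiple myeloma cells per well. Normalisation used DMSO-only wells as 100% and media-only wells as 0% viability; primary qHTS of approved and investigational drugs.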

[12] = Quantitative High-Throughput drug screen in 47 multiple myeloma cell lines against the NCATS MIPE library collection: KMS20_JCRB cell viability assay (AID 1918973); note: nearly all actives have a fitted effect of over 45% in size
Method in brief: as §1

[13] = Quantitative High-Throughput drug screen in 47 multiple myeloma cell lines against the NCATS MIPE library collection: Karpas417_ECACC cell viability assay (AID 1918961); conditions: Karpas417 myeloma viability, CellTiter-Glo ATP luminescence, 48 h; viability (% of DMSO): at 45.8 µM (top of the series)
Method in brief: as §5

[14] = Quantitative High-Throughput drug screen in 47 multiple myeloma cell lines against the NCATS MIPE library collection: H1112_PLB cell viability assay (AID 1918967; note: nearly all actives have a fitted effect of over 30% in size)
Method in brief: as §1

[15] = Quantitative High-Throughput drug screen in 47 multiple myeloma cell lines against the NCATS MIPE library collection: MMM1_PLB cell viability assay (AID 1918976); note: nearly all actives have a fitted effect of over 35% in size
Method in brief: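 ATP-based CellTiter-Glo luminescence after 48 h drug exposure (37 °C, 5% CO2) of 500 myeloma cells per well. DMSO-only wells set 100% viability, media-only wells 0%; MIPE 4.0 library added by pin tool.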

[16] = Quantitative High-Throughput drug screen in 47 multiple myeloma cell lines against the NCATS MIPE library collection: INA6_PLB cell viability assay (AID 1918965; note: nearly all actives have a fitted effect of over 55% in size)
Method in brief: as §5

[17] = Quantitative High-Throughput drug screen in 47 multiple myeloma cell lines against the NCATS MIPE library collection: KMS21BM_JCRB cell viability assay (AID 1918974); conditions: ATP luminescence, 48 h; viability: at 45.8 µM (top of the series) unless noted
Method in brief: as §1

[18] = Quantitative High-Throughput drug screen in 47 multiple myeloma cell lines against the NCATS MIPE library collection: KHM11_PLB cell viability assay (AID 1918962); note: nearly all actives have a fitted effect of over 35% in size
Method in brief: as §3

[19] = Quantitative High-Throughput drug screen in 47 multiple myeloma cell lines against the NCATS MIPE library collection: JJN3_DSMZ cell viability assay (AID 1918966; note: nearly all actives have a fitted effect of over 50% in size)
Method in brief: as §1

[20] = Quantitative High-Throughput drug screen in 47 multiple myeloma cell lines against the NCATS MIPE library collection: KMS26_JCRB cell viability assay (AID 1918975); note: nearly all actives have a fitted effect of over 45% in size
Method in brief: as §4
Potency is the fitted concentration of half-maximal effect.

SMILES | Potency [1] | Potency [2] | Potency [3] | Potency [4] | Potency [5] | Potency [6] | Potency [7] | Potency [8] | Potency [9] | Potency [10] | Potency [11] | Potency [12] | Potency [13] | Potency [14] | Potency [15] | Potency [16] | Potency [17] | Potency [18] | Potency [19] | Potency [20]
N#Cc1ccc(NC(=O)Nc2ccccc2Br)c2n[nH]nc12 | 14.8 µM (active) | inactive | 10.5 µM (active) | 13.2 µM (active) | 20.9 µM (active) | inactive | 8.33 µM (active) | 16.6 µM (active) | 13.2 µM (active) | inactive | 9.35 µM (active) | inactive |  |  |  |  |  |  |  | 
C[C@]12CC[C@@H]3c4ccc(O)cc4CC[C@H]3[C@H]1C[C@@H](O)[C@H]2O | 18.7 µM (active) | 9.35 µM (active) | inactive | 18.7 µM (active) |  | inactive |  | inactive |  |  |  | inactive | inactive | inactive | 13.2 µM (active) |  |  |  |  | 
CC1(C)S[C@H]2[C@H](NC(=O)[C@@H](N)c3ccc(O)cc3)C(=O)N2[C@@H]1C(=O)O | 2.35 µM (active) | 20.9 µM (active) | 4.69 µM (active) | 14.8 µM (active) |  | inactive | 7.43 µM (active) | 4.69 µM (active) | 0.935 µM (active) |  | 4.18 µM (active) |  | 1.66 µM (active) | inactive |  | 20.9 µM (active) | 0.296 µM (active) |  |  | 
Cc1nc(N)sc1-c1ccnc(Nc2ccc(N3CCOCC3)cc2)n1 | 2.64 µM (active) | 8.33 µM (active) | 5.26 µM (active) | 20.9 µM (active) | 4.69 µM (active) | 14.8 µM (active) |  | 5.9 µM (active) | 6.62 µM (active) | 14.8 µM (active) | 2.64 µM (active) | 7.43 µM (active) |  | 16.6 µM (active) | 20.9 µM (active) | 1.48 µM (active) |  | 6.62 µM (active) | 11.8 µM (active) | 
CC(=O)Nc1ccc([C@H](C)C(=O)Nc2ncc(C(C)C)s2)cc1 | 0.662 µM (active) | 2.64 µM (active) | 1.18 µM (active) | 2.35 µM (active) | 5.26 µM (active) | 7.43 µM (active) | 1.66 µM (active) | 1.05 µM (active) |  | 2.35 µM (active) |  | 3.32 µM (active) |  | 4.18 µM (active) | 6.62 µM (active) | 4.18 µM (active) |  |  |  | 1.32 µM (active)
Clc1ccc(C(c2ccc(Cl)cc2)n2cc[n+](CC(OCc3ccc(Cl)cc3Cl)c3ccc(Cl)cc3Cl)c2)cc1 (centres undefined) | 16.6 µM (active) | 11.8 µM (active) | 11.8 µM (active) | 9.35 µM (active) | 8.33 µM (active) | 16.6 µM (active) | 8.33 µM (active) |  | 7.43 µM (active) | 23.5 µM (active) | 7.43 µM (active) | 8.33 µM (active) | 8.33 µM (active) | 11.8 µM (active) | 18.7 µM (active) |  | 8.33 µM (active) | 10.5 µM (active) | 20.9 µM (active) | 16.6 µM (active)
N#CC1(c2ccc(NC(=O)c3cccnc3NCc3ccncc3)cc2)CCCC1 | inactive | inactive | inactive | inactive | inactive | inactive | inactive |  | inactive | 23.5 µM (active) | 0.469 µM (active) |  |  | inactive | 18.7 µM (active) | 18.7 µM (active) |  | inactive |  | 
C[C@H](NC(=O)C(=O)Nc1ccccc1C(C)(C)C)C(=O)N[C@@H](CC(=O)O)C(=O)COc1c(F)c(F)cc(F)c1F | 4.69 µM (active) | 14.8 µM (active) | 1.18 µM (active) | 2.64 µM (active) | 1.66 µM (active) | inactive | 4.18 µM (active) | 20.9 µM (active) | 3.32 µM (active) |  | 4.69 µM (active) |  |  | inactive | inactive | 18.7 µM (active) | 6.62 µM (active) |  |  | inactive
CC=CC(=O)N(CC)c1ccccc1C | inactive | 5.26 µM (active) | inactive |  | inactive | inactive | inactive | inactive | inactive | inactive | inactive | inactive |  | inactive |  | inactive |  | inactive |  | 
Cc1c(O)cccc1C(=O)N[C@@H](CSc1ccccc1)[C@H](O)CN1C[C@H]2CCCC[C@@H]2C[C@@H]1C(=O)NC(C)(C)C | 16.6 µM (active) | 23.5 µM (active) | 16.6 µM (active) | 14.8 µM (active) |  | 20.9 µM (active) | 9.35 µM (active) | 14.8 µM (active) | 16.6 µM (active) | 20.9 µM (active) | 10.5 µM (active) |  | 14.8 µM (active) |  | 20.9 µM (active) | 23.5 µM (active) |  | 18.7 µM (active) | 18.7 µM (active) | 29.6 µM (active)
CC(C)C(C)C=CC(C)C1CCC2C3=CC=C4CC(O)CCC4(C)C3CCC21C (centres undefined) | inactive | inactive | inactive | 18.7 µM (active) | inactive | inactive |  | inactive |  | inactive | inactive |  | inactive | inactive |  |  |  |  |  | 
CC(C)(C)COc1ccc(-n2cc(C(=O)O)cn2)cc1C#N | inactive | inactive | inactive | inactive | inactive | inactive |  |  | inactive | inactive | inactive |  |  | inactive |  |  |  |  | inactive | 
